High-throughput results (PubChem)
Gli-Sufu block = blocks Gli-Sufu signaling in a luciferase reporter | Sufu-KO-LIGHT fibroblasts, Gli luciferase reporter luminescence | inhibition, % at 5 µM | 340,000 compounds, 0.74% hits | AID 588413;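 active = inhibition above about 55%, limit read from the data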
697 NFkB inh = lowers PMA/ionomycin-induced NF-kB signal in 697 B cells. 697 B-cell NF-kB luciferase reporter, 16 h. inhibition, % at 4 µM. 330,000 compounds, 0.33% hits. AID 435022; in the data active = inhibition above about 35%
TAG inh = inhibitors of triacylglycerol accumulation; H9c2 cells, Nile Red lipid (TAG) fluorescence; cells loaded with 200 µM oleic acid; inhibition, % at 12.5 µM; 230,000 compounds, 0.66% hits;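 active = pattern-corrected inhibition of lipid staining of at least 50% with the nuclear-stain viability signal not falling by more than 50%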
COUP-TFII inh = blocks human COUP-TFII nuclear receptor. P24468. HEK293T NGFI-A luciferase reporter, luminescence. inhibition, % at 8.6 µM. 370,000 compounds, 0.7% hits. AID 686940;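 active = inhibition above a per-plate cutoff, mean inhibition of test wells between control levels plus 3 SD, cut at about 38% in these data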;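 note: cells cotransfected with COUP-TFII expression vector driving the NGFI-A reporter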
Target sequence (P24468 whole entry, looked up): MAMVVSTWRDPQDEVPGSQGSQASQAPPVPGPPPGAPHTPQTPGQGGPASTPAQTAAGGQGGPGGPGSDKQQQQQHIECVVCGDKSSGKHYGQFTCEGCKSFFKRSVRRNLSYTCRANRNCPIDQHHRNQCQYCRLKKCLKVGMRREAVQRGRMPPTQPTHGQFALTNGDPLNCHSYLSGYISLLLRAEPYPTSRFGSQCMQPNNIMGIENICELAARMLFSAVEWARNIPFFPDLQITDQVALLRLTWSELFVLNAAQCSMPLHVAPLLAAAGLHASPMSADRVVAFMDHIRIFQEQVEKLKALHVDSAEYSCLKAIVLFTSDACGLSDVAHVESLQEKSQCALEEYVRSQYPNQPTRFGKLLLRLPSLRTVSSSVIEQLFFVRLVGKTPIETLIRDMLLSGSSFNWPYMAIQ
Jurkat NFkB inh = inhibitors of the PMA/ionomycin-induced NF-kB reporter in Jurkat cells; AID 435003; PMA/ionomycin-induced NF-kB luciferase reporter, luminescence; 330,000 compounds, 0.53% hits; inhibition, % at 4 µM; in the data active = inhibition above about 50%
Cardio protect = myocardial damage modulation in H9c2 cells; protection from H2O2 cell death, % at 20 µM; 360,000 compounds, 0.63% hits; H9c2 cardiomyocytes, H2O2 injury protection, ATPLite, 2 h;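 active = compounds giving at least 50% protection of heart cells from peroxide-induced death in the single-dose screen, raw or plate-pattern-corrected value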
697 NFkB conf = lowers PMA/ionomycin-induced NF-kB signal in 697 B cells; shares compounds with 697 NFkB inh; 697 B-cell NF-kB luciferase, 16 h; inhibition, % at 4 µM; 2,000 compounds, 35% hits; in the data active = inhibition mostly above about 28%, no sharp cut-off; inactive = mostly below about 22%
A number is an active result; - = inactive; . = no result given. A selection: hits, their analogues and other compounds. The true share with any hit is near 2.6%.

SMILES	Gli-Sufu block	697 NFkB inh	TAG inh	COUP-TFII inh	Jurkat NFkB inh	Cardio protect	697 NFkB conf
Cc1ccccc1-c1nc2sc3c(c2c(=O)n1N)CCCC3	-	-	-	-	-	-	-
COc1ccc(-c2nsc(SCC(=O)Nc3cc(C)on3)n2)cc1	-	43	-	-	-	-	30
O=C(CCCN1C(=O)/C(=C/c2ccccc2Cl)SC1=S)NNC(=O)c1ccc(Cl)cc1	-	60.8	-	-	-	-	52.1
COC(=O)[C@]12C[C@H](CC(=O)NCc3cccc(C(F)(F)F)c3)C(=O)N(CCc3ccc(OC)c(OC)c3)C1=C[C@H](COCc1ccccc1)O[C@@H]2C	.	.	.	-	.	.	.
N#CC1=C(N)N2C(=C(C#N)C1c1ccccc1)Sc1ccccc12 (stereo not drawn)	.	-	.	.	-	.	.
Nc1ccc(-c2nc3ccc(N)cc3o2)cc1	-	-	-	-	-	-	.
O=C(CSc1nc2ccccc2c(=O)[nH]1)Nc1ccc(Br)cc1	-	-	-	-	-	-	.
Cn1nc(-c2ccc(N3CCOCC3)c(NS(=O)(=O)c3ccccc3)c2)c2ccccc2c1=O	-	61	.	-	-	-	33
COc1ccc(Oc2c(-c3cccs3)cnn(-c3ccc(C)cc3)c2=O)cc1	.	.	.	-	.	.	.
O=C(NCCc1c[nH]c2ccccc12)OCc1cn(Cc2ccc(F)cc2F)nn1	.	.	.	-	.	.	.
CC(C)(C)c1ccc(-c2cc(N)n[nH]2)cc1	-	44.0	-	-	-	-	45.0
Clc1ccc(-c2csc(NCC3CCCO3)n2)cc1 (stereo not drawn)	.	.	.	-	.	.	.
COc1cc(SC)ccc1C(=O)Nc1ccc(Br)cn1	-	-	-	-	-	-	-
COc1cc(-c2cc(=O)c3c(O)c(OC)c(OC)c(OC)c3o2)cc(OC)c1OC	-	39.0	.	-	-	-	37.9
O=C(/C=C/c1ccccc1)Nc1ccc2c(c1)OCCO2	-	-	.	-	-	-	-
CCn1c(=O)cc(OCC(=O)N(C)C2CCCCC2)c2ccccc21	-	39	.	-	-	-	44
Cc1ccc(N=Nc2ccc3ccccc3c2O)cc1	-	-	.	-	-	-	-
CN(c1cccc(NC(=O)c2ccc(C(C)(C)C)cc2)c1)S(C)(=O)=O	-	-	-	-	-	-	.
CN(C)C(=O)c1ccc(NC(=O)c2cccc(S(=O)(=O)N3CCN(Cc4ccccc4)CC3)c2)cc1	-	.	-	-	.	-	.
Cc1ccn2cc(CCNC(=O)COc3ccccc3)nc2c1	-	-	-	-	-	-	-
Cc1ccc(C(=O)NC(=S)Nc2ccc(-c3cc4ccccc4oc3=O)cc2)c(C)c1	-	36	-	-	-	-	-
O=C(CSc1nnc(Cc2cccs2)n1-c1ccccc1)Nc1ccccc1-c1ccccc1	.	.	.	-	.	.	.
COC(=O)C1=C(C)N(Cc2ccc(Br)cc2)C(=S)NC1c1cccc(OC)c1 (stereo not drawn)	.	.	.	-	.	.	.
O=C(CCNC(=O)c1ccc(Br)cc1)NC1CCCc2ccccc21 (stereo not drawn)	-	-	-	-	-	-	-
COc1cccc(CN(C)C(=O)c2cccc(S(=O)(=O)N3CCN(Cc4ccccc4)CC3)c2)c1OC	-	-	-	-	-	-	.
SMILES	Gli-Sufu block	697 NFkB inh	TAG inh	COUP-TFII inh	Jurkat NFkB inh	Cardio protect	697 NFkB conf
Cn1cccc1C(=O)N1CCN(S(=O)(=O)c2ccc(C(C)(C)C)cc2)CC1	.	.	.	-	.	.	.
COC[C@H]1CCCN1c1cccc2c1S(=O)(=O)N(C1CC1)CC[C@@H](C)O2	.	.	.	-	.	.	.
Cc1nc(Nc2c(Cl)cccc2Cl)sc1C(=O)Nc1ccccc1	-	37	-	-	-	-	36
O=C(c1ccccc1)N1CC[C@H]2[C@H](CCCN2Cc2ccccc2)C1	.	.	.	-	.	.	.
O=C(O)c1ccc(N/N=C/c2ccc(-c3ccccc3Cl)o2)cc1	-	-	68	-	-	-	-
C(#CC1CCCC1)c1ccc2c(c1)COc1c3ccccc3nn1-2	-	-	.	-	-	-	.
Cc1ccc(C)c(OCc2ccc(C(=O)NN)o2)c1	-	45.8	-	-	-	-	31.9
CC1=NN(C(N)=S)C(=O)C1N=Nc1ccc(Br)cc1 (stereo not drawn)	-	-	-	-	-	-	-
CCN(CC)CCCN=Cc1c(-c2ccccc2)[nH]n(-c2nc3ccccc3s2)c1=O	-	40	-	-	-	-	42
COCCn1c(-c2ccc(Cl)cc2Cl)nc2c(c(=O)c3ccccc3n2C)c1=O	-	41	-	-	-	-	-
N#Cc1ccc(OC[C@@H](O)CN2CCC(C(O)(c3ccccc3)c3ccccc3)CC2)cc1F	.	.	.	-	.	.	.
O=C(Nc1ccc2c(c1)OCCO2)C(=O)c1c[nH]c2ccccc12	-	-	-	-	-	-	-
CCOc1ccc(NC(=O)c2ccc(OCC3CCCO3)cc2)cc1S(=O)(=O)N(CC)CC (stereo not drawn)	-	-	-	-	-	-	.
CCOC(=O)C1CCN(C/C=C/c2ccccc2OC)CC1	-	38	.	-	-	-	-
COc1cccc(/C=C2\SC(=S)N(CCCC(=O)NC3=NCCS3)C2=O)c1	-	42.1	-	-	-	-	50.7
COc1ccc(/C=C2/SC(=S)N(CCCC(=O)Nc3ccc(O)cc3)C2=O)cc1OC	-	45.1	.	-	-	-	42.8
Cc1cc(Nc2ccccc2N2CCOCC2)n2ncnc2n1	-	35	.	-	-	-	-
COc1ccc(-c2csc(Nc3cccc(C)n3)n2)cc1	-	-	-	-	-	-	-
CCOc1ccccc1NC(=O)C(=O)N/N=C/c1ccc([N+](=O)[O-])cc1	-	39	-	-	-	-	-
Cn1nnnc1Sc1ncnc2scc(-c3ccc([N+](=O)[O-])cc3)c12	-	-	-	-	-	-	-
CCOc1ccc(/C=C2/SC(=S)N(CCC(=O)Nc3ccc(C(=O)O)cc3)C2=O)cc1	-	77.0	-	-	-	-	77.0
CCc1nc2c(c(=O)c3ccccc3n2C)c(=O)n1CCc1ccc(OC)cc1	.	-	.	.	-	.	-
CC1=CC(C)(C)Nc2ccc(OC(=O)C(Cc3ccccc3)N3C(=O)c4ccccc4C3=O)cc21 (stereo not drawn)	-	66	-	-	-	-	50
COc1ccc(/C=C2\SC(=S)N(CCC(=O)Nc3ccc(O)cc3)C2=O)cc1	-	47.5	-	-	-	-	37.5
COC(=O)N/N=C/c1cn(CCOc2ccccc2OC)c2ccccc12	-	-	.	-	-	-	.
Cc1ccc(C)c(S(=O)(=O)N2CCN(C(=O)Cn3c(C(F)(F)F)nc4ccccc43)CC2)c1	-	37	.	-	-	-	-
C/C(N)=C(/C#N)C(=O)COC(=O)c1cc(C)n(-c2ccc(F)cc2)c1C	-	-	-	-	-	-	-
